# AMA1 RON2 block = qHTS for Inhibitors of AMA1-RON; Towards Development of Antimalarial Drug Lead: Primary Screen. Plasmodium falciparum AMA1 (3D7) - RON2 peptide interaction. AlphaScreen AMA1-biotinylated RON2 peptide binding. Potency, µM (doses to about 58.2 µM), without a hit: at the highest dose activity change, negative = inhibition, hits mostly inhibitors. hit rate 0.2% among 360,000;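 note: 0% = vehicle wells and -100% = peptide control; nearly all actives have a fitted effect of over 45% in size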
#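 AMA1 (3D7) with his tag at 25 nM final met compounds first, then biotinylated RON2 peptide at 25 nM; detection used donor plus acceptor beads, 10 µg/mL apiece, read by AlphaScreen after 30 min at room temperature.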
# Lassa entry inh = qHTS for Inhibitors of binding or entry into cells for Lassa Virus. Potency, µM (top dose mostly 37.9 µM), for the others: at the top dose activity change, negative = inhibition, hits mostly inhibitors. Lassa virus pseudotype entry inhibition, cell reporter. hit rate 1.2% among 300,000; calls by dose curve; tested in HEK293 cells; note: nearly all actives have a fitted effect of over 50% in size
# AmpC no deterg = qHTS Inhibitors of AmpC Beta-Lactamase (assay without detergent). P00811. AmpC nitrocefin hydrolysis, absorbance 480 nm, 0.0001% Triton. Potency, µM (series often up to 57.1 µM), inactives show at the top dose activity change, negative = inhibition, hits mostly inhibitors. hit rate 0.52% among 330,000;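 note: plate controls were no compound for no effect and no enzyme for full effect; nearly all actives have a fitted effect of over 20% in size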
# Target sequence (P00811 whole entry, looked up): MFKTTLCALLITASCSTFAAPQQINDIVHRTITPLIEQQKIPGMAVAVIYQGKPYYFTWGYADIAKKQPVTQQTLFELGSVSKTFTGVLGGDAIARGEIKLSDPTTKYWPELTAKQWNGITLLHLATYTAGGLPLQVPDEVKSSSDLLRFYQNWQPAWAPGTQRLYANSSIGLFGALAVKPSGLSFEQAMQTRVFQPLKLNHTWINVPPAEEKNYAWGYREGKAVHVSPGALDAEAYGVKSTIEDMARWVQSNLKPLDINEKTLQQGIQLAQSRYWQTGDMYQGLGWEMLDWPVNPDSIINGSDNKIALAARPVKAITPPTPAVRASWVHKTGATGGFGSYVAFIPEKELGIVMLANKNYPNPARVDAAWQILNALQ
#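 AmpC (5.3 nM in the dispensed reagent) in 20 mM phosphate pH 7.0 with 0.01% (detergent screen) or 0.0001% Triton X-100 was preincubated with compounds for 15 min at room temperature. Nitrocefin was then added from an 800 uM solution, and hydrolysis was followed at 480 nm.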
# Marburg entry inh = qHTS for inhibitors of binding or entry into cells for Marburg Virus; Marburg virus pseudotyped entry inhibition, cell reporter; Potency, µM (highest dose often 37.8 µM), inactives show at the top dose activity change, negative = inhibition, usual class: inhibitors; hit rate 1.8% among 300,000; calls by dose curve; tested in HEK293 cells
# AmpC detergent = qHTS Inhibitors of AmpC Beta-Lactamase (assay with detergent). P00811. hit rate 0.041% among 370,000. AID 485294, 2010. Potency, µM (highest dose often 114 µM), for the others: top-dose activity change, negative = inhibition, hits mostly inhibitors. AmpC hydrolysis of nitrocefin, absorbance 480 nm, 0.01% Triton;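 note: 0% = no-compound wells and -100% = no-enzyme wells; nearly all actives have a fitted effect of over 25% in size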
#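 20 mM phosphate pH 7.0 + 0.01% (detergent screen) or 0.0001% Triton X-100; 5.3 nM AmpC reagent; cpd preinc 15 min RT; nitrocefin (800 uM stock) to start; A480 q20 s × 4 min; Activity was normalised to no-enzyme and no-compound control wells.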
# An asterisk follows results filed as active; ? = inconclusive; . = no result given; ! = a repeat was not active; [ ] = another dose, or the depositor's remark. An excerpt weighted towards active compounds, which were near 2.3% of everything screened. Unless noted, calls come from the whole dose curve; as a rule, active = well fitted curve in the direction sought with a large enough effect; inconclusive = small, poorly fitted or top-dose-only effect, or another doubt; inactive = no such curve, though single readings can be large; an effect the other way counts as inactive or inconclusive. Unless noted, % is set by controls: 0 for no effect and ±100 for the full control effect; potency is the fitted concentration of half-maximal effect.
SMILES,AMA1 RON2 block,Lassa entry inh,AmpC no deterg,Marburg entry inh,AmpC detergent
O=C(Nc1scc(-c2ccc(Br)cc2)c1C(=O)O)c1ccccc1F,-5%,?,.,3.2µM*,.
CC(C)CNC(=S)NC1CC2CCC(C1)N2Cc1ccccc1 (stereo not given),-1%,-14%,0%,0.65µM*,8%
COc1ccc(S(=O)(=O)N2CCc3ccccc32)cc1C(=O)OCc1c(C)noc1C,?,18µM*,61%,3.5µM*,-5%
CCc1ccc(Nc2ncc3c(n2)CC(c2ccc(OC)cc2)CC3=O)cc1 (stereo not given),4%,0.52µM*,-16%,18µM*,0%
CCCNC(=O)OC[C@H]1O[C@H](CCO/N=C(\C)CCN2CCCCc3nc(C)c(C)cc32)C=C[C@@H]1Oc1ccc(OC)cc1,.,.,.,-26%[14.2 µM],.
CCN(CC)c1ccc(/C=N/Nc2nc3ccccc3[nH]2)cc1,12%,8.2µM*,-40%,8.2µM*,2%
O=C(O)c1cccc(N/N=C/c2cccc3ccccc23)c1,-6%,?,-1%,2µM*,-12%
COc1cc(C2NC(=O)N(C)C3=C2C(=O)N(c2ccccc2)C3)ccc1O (stereo not given),.,-17%[46.1 µM],.,-27%[46.1 µM],-3%
CC(NC(=O)Cn1ccsc1=N)C12CC3CC(CC(C3)C1)C2 (stereo not given),-3%,?,-4%,10µM*,-14%
COc1ccc(OC)c(NC(=O)c2c(N3CCCC3=O)c3cc(OC)ccc3n2C)c1,.,26%[46.1 µM],.,.,0%
CCN1/C(=C/C=C/C=C/C=C/c2sc3ccccc3[n+]2CC)Sc2ccccc21,?,.,29%,.,-17%
COc1cc(OC)c(C#N)c(S(=O)(=O)Cc2ccccc2)c1,-4%,-2%,-27%,16%,3%
Cc1ccc(S(=O)(=O)NCC2CCC(C(=O)NCCc3ccc(Cl)cc3)CC2)cc1 (stereo not given),.,21%[46.1 µM],.,.,-1%
COc1ccccc1NC(=S)NN=C(C)c1ccccn1,?,0.28µM*,.,?,.
COc1ccc(C)cc1NCc1cc(=O)oc2cc(-c3ccccc3)c(O)cc12,10%,2%,3.5µM*,?,-5%
CCN(CCNC(=O)[C@H]1C=C(OC)C(=O)C[C@H](c2ccccc2)[C@@H]1C)C(C)=O,.,.,.,-18%[14.2 µM],.
COc1ccccc1NC(=O)CSc1nnc(NC(=O)Nc2ccc(C)cc2)s1,.,?,.,.,1%
O=C(CNC(=O)c1cccc(Br)c1)N/N=C/c1cc(Br)cc(Br)c1O,42%,.,11µM*,.,5%
C#CCN1C(=O)[C@]2(OCCC=C[C@@H]2C)c2cc(OC)ccc21,.,.,.,9%[14.2 µM],.
CCCOc1ccccc1NC(=O)CC1Nc2ccccc2NC1=O (stereo not given),25%,-1%,18µM*,0%,-9%
O=C(CSc1ccc2nnc(-c3ccc(Cl)cc3)n2n1)N1CCc2ccccc21,0%,.,6.3µM*,.,-16%
COc1cccc(/C=N/NC(=O)CNC(=O)/C=C\c2ccccc2)c1O,-8%,.,?,.,2%
O=c1c(Cl)cc(Cl)nn1-c1ccccc1,17%,?,-17%,16µM*,-5%
COC(=O)c1ccccc1NC(=O)c1noc2c1CSc1ccccc1-2,.,1%[46.1 µM],.,-25%[46.1 µM],1%
CCn1c(-c2nonc2N)nc2ccncc21,.,-6%,.,.,.
SMILES,AMA1 RON2 block,Lassa entry inh,AmpC no deterg,Marburg entry inh,AmpC detergent
COc1cccc(NC(=O)c2nc3nc(C)cc(C(F)F)n3n2)c1,5%,.,45µM*,.,-10%
CC(=O)OC[C@H]1O[C@H](CC=NO[C@H](C)CN2CCCCc3nc(C)c(C)cc32)C=C[C@@H]1OC(C)=O,.,.,.,-21%[14.2 µM],.
CC1=C(C(=O)Nc2ccccc2)C(c2cccc(O)c2)n2nc(-c3ccccc3Cl)nc2N1 (stereo not given),.,-7%[46.1 µM],.,-29%[46.1 µM],-6%
CC1Cc2cc(S(=O)(=O)CCC(=O)Nc3ccc(F)cc3Cl)ccc2N1C(=O)C1CC1 (stereo not given),.,7%[46.1 µM],.,.,11%
Cc1ccc(/C(=N\O)c2oc3c(C)c4oc(=O)cc(C)c4cc3c2C)cc1,-3%,0.37µM*,?,2.9µM*,?
O=C(Nc1cc(Cl)ccc1Cl)c1ccco1,0%,-3%,-19%,10%,-13%
CN(C)CCCN1C(=O)c2cccc3c([N+](=O)[O-])ccc(c23)C1=O,-2%,?,0%,1.8µM*,-3%
COC(=O)C1=C(C)N(Cc2ccccc2)C(=S)N[C@H]1CCc1ccccc1,.,.,-29%,.,?
N#Cc1c(Cl)nsc1NN,-28%,-7%,1.4µM*,17%[46.1 µM],-3%
CCOc1ccc(N(CC(=O)NC2CCCCC2)C(=O)CCCC(=O)Nc2ccccn2)cc1,26%,10µM*,161%,-1%[46.1 µM],1%
CN1CCN(c2nc3cc(C(F)(F)F)ccc3n3cccc23)CC1,-11%,?,.,8.9µM*,.
COC(=O)C1=C(C(=O)OC)[C@@H]2N(Cc3ccccc3)c3ccccc3[C@@]23CCC(=O)N(CC2CCCCC2)C3=N1,.,.,.,11%[14.2 µM],.
Cc1cc(NS(=O)(=O)c2ccc(NC(=O)c3oc4ccccc4c3C)cc2)no1,30µM*,7%,?,3%,-5%
O=C1CC(c2nc3ccccc3n2CCCCOc2ccccc2)CN1c1ccccc1Cl (stereo not given),.,?,.,-1%[46.1 µM],24%
Cc1c(C(=O)Nc2ccc(F)c(C(F)(F)F)c2)sc2nc(-c3ccccc3)cn12,.,3%[46.1 µM],.,.,21%
O=C(NC(=S)N1CCN(c2ccc(C(F)(F)F)cc2[N+](=O)[O-])CC1)c1cccs1,-5%,-28%,14µM*,-30%,-1%
COc1cc2c(cc1NC(=O)Nc1ccc(F)cc1)oc1ccccc12,0%,2%,14µM*,0%,?
CCOC(=O)c1ccc(NC(=S)N(CCCN(CC)CC)Cc2ccco2)cc1,-16%,?,11%,-53%,-5%
COc1ccc(S(=O)(=O)/N=C2\C=C(Nc3ccc(O)cc3)C(=O)c3ccccc32)cc1,18µM*,?,-35%,?,?
CN(C)c1nc2n(c(=O)n1)[C@H](C#N)CS2,.,.,.,2%,.
Cc1cc(Nc2ccccc2C)c2cccc(C)c2n1,.,?,.,.,11%
O=S(=O)(c1ccc2ccccc2c1)N(C[C@@H](O)CN1CCOCC1)c1ccccc1,.,.,.,19%,.
CCC(C(=O)Nc1ccc(C(=O)OC)cc1)n1nc(-c2ccc(C)cc2)c2c(c1=O)CCCC2 (stereo not given),.,-8%[46.1 µM],.,?,8%

# Assay outcomes deposited in PubChem by National Center for Advancing Translational Sciences (NCATS).
